The text below walks through data of the supplement of paper PMC10681739.
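Also: Full-length recombinant human RUNX1 bound to double-stranded 36-bp genomic probes on a high-density microarray, scored as Alexa488 fluorescence per spot via anti-RUNX1 antibody, median of four replicate spots.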

In the assay the target is RUNX1 (UniProt Q01196). Briefly: RUNX1 binding intensity (PBM fluorescence), RUNX1 alone (arbitrary fluorescence units); higher = stronger binding. The settings on record: RUNX1 concentration 2 nM; ETS1 concentration 0 nM. How it is done: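 Cooperative gcPBM on 36-bp genomic probes with neighbouring ETS1 and RUNX1 sites. Recombinant human RUNX1 (2 nM) was incubated alone or with ETS1 (25 nM) and detected with anti-RUNX1 antibody plus Alexa488 secondary. Values are medians over 4 replicate spots; the RUNX1+ETS1 data were normalised to the RUNX1-only data. The probes sit in constant array flanks that are not printed.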
RUNX1, sequence (Q01196 whole entry): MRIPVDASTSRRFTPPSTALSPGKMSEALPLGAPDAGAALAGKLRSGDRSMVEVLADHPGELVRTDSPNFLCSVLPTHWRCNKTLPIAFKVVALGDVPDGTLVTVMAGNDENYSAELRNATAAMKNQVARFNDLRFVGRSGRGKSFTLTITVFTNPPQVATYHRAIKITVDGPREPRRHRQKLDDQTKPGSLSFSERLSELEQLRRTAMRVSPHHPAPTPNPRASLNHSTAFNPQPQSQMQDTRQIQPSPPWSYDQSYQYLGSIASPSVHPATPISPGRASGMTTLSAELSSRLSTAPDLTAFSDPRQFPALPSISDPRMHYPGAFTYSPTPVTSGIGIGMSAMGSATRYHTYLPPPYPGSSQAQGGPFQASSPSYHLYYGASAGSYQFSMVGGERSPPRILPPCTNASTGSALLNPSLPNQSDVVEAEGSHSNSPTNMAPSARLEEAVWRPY
Sequence TCTCTATGGTTTCCGTTGGGTGTGTGGTTTTTTTGT yielded an RUNX1 binding intensity of 1130. Next, CTTAGTGGGGCAGGATGTGGTCAGGGAAGCTGATCT: 836.

In turn, CCCACCCAGGAAGCCGTCCTAACCACAACAGCCCTC gave an RUNX1 binding intensity of 4100. The figure for CTGACAGTTACTTCCTGTCTTTGTGGGCGATTGTGA is 829; for TACATAGGCGGAAGTGGCCTGCGGGCGCCGGAGTTG it is 714; for GAAGCTACTCTGGTTTCCTGTGGTTTTCTGAGCACT it is 1260.

Consider TGGGTACTTCCTGTGACAAATCGAGTTGACCACATG, for which the RUNX1 binding intensity is 678.

In turn, TCTTCTTCCTCCCCCACCCCAAAAGCCACAGGTGAC returned an RUNX1 binding intensity of 1290. For GCGGCTTTGTACGGAAACCCACACACATTGTTATTT, the RUNX1 binding intensity was found to be 984. Regarding TCTGGGGGAGGGGAAGGATGTGGTTTGCAGAGCGGA, the RUNX1 binding intensity amounted to 1020. GCAGTGCAGGAAGTGCTTTGTGTGGTACAATCCCAA displayed an RUNX1 binding intensity of 759.

Sequence TGTCAGCTGCGTTTCCGCGGTCGCGGGTGAGTGTGC gave an RUNX1 binding intensity of 752.

CCTGTACGGAAGCTACTCTGGTTTCATGTGGTTTCA displayed an RUNX1 binding intensity of 904. The sequence CAGCCGACTTCCGGGGTGGGGCTTGCTGCCGCAGAG had an RUNX1 binding intensity of 774.

AAAGAACTTCCTGAGGTGCTTGAGGTTAGGCTATGG displayed an RUNX1 binding intensity of 727. Turning to GAACTTCCGGGACCACGTGACGTAGAACCACAACAA, the RUNX1 binding intensity amounted to 815. The figure for GCCGCTGCCTCTTCCTGTGTGGTTTTTCAGGGCTTA is 1050; for GGCCCGGCCGGAAGAAGCCACCTCCCCCGCACGCGT it is 849.

CCTCACAGGGACTTCCTTCCCCGCGGTTCAGGAATC: the RUNX1 binding intensity was found to be 866.

ACTTTCGCGACGCAGGAAGCGCCCACAAAGGGAGGA gave an RUNX1 binding intensity of 802. With GGGCGGAAGGGGTTCGCACGCCAAGAACCGCCATGC, the RUNX1 binding intensity was determined as 855. The figure for GGAGGAAGTGACACCCACCCACTGCCCCCGCAAGGT is 797.

With CAGCGGCCGTCGCGGGAAGTGCGGTCGCCGCGGCCA, the RUNX1 binding intensity is 871.

Sequence CAGGCTGCTTCCGGCGCGCGGCAGAGCGGTCAGAGC gave an RUNX1 binding intensity of 714. GCACCGTCTACCCGGAAGTTGTGGGCTGGGAGGGAT had an RUNX1 binding intensity of 813.

Take GAAATCACATCCTTTTGCAAAACCACAGGTGTTTTG: the RUNX1 binding intensity was 1320. On to GCGCCCGGAAGGAAGGCTGGGGTAGGTTGTGGTTTC, for which the RUNX1 binding intensity came out at 830.

The sequence AGCGCCCCATCCCGCGGATGTGGTAAAGCTTCGCGC came in with an RUNX1 binding intensity of 788. GACAGAGGAAACTAGGTGTGACAACCACAAACAGCT returned an RUNX1 binding intensity of 882. The sequence TGTTGTAGGGGAAGTGGTGTGTGGTATTCCTGGGGA yielded an RUNX1 binding intensity of 811. The sequence GTAGGGAAGACGGGATGTGGGTTTTCAGCCGTGGCC had an RUNX1 binding intensity of 730.

As for ACAATAACAGGAAGTGGTGGGGACTGCGGTGACCTG, the RUNX1 binding intensity was 865. The figure for TTGGTCAGGATGTGGCTGAAGAAGCCACAAGAAAAA is 769; for CACTTCCTGTCAAAGCCAGTTCCTTAACCGCTTAGG it is 948. CTGCTTCCGGCCCCGGGGTTCGCTACCCCACAATCC yielded an RUNX1 binding intensity of 981.

CATACAGGATGCTGGGGTATGTAAAACAAACCACGG: the RUNX1 binding intensity was 775.

GACTCCCTCAGCGGATGCGGGTGCTGCTGCTGCTGC yielded an RUNX1 binding intensity of 743. For AACCTAGAAAAGGAAGCTGCGGTTTTTCAGGGTATG, the RUNX1 binding intensity was found to be 8830. With GCCATCCAGGAAGTACAGACTCCCTGACCGCACTGA, the RUNX1 binding intensity was 1140.

In turn, GTGCCCCGGACCTACGGATACCACACACAGACAGGC had an RUNX1 binding intensity of 928.
